# Out of some 310,000 compounds screened, about 14,000 (4.5%) showed an effect of 50% or more. The effect is printed as a negative number. Shown is part of a subset that was picked to be rich in strong results.
# Biological target: human ether-à-go-go-related gene (hERG) potassium channel (human, UniProt Q12809)
# Experiment: primary screen, population patch clamp on CHO cells stably expressing hERG; higher = less effect of the substance
# 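Note: peak tail current of the secondary pulse compared with the same well before compound.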
# Chain of human ether-à-go-go-related gene (hERG) potassium channel (Q12809 whole entry, looked up): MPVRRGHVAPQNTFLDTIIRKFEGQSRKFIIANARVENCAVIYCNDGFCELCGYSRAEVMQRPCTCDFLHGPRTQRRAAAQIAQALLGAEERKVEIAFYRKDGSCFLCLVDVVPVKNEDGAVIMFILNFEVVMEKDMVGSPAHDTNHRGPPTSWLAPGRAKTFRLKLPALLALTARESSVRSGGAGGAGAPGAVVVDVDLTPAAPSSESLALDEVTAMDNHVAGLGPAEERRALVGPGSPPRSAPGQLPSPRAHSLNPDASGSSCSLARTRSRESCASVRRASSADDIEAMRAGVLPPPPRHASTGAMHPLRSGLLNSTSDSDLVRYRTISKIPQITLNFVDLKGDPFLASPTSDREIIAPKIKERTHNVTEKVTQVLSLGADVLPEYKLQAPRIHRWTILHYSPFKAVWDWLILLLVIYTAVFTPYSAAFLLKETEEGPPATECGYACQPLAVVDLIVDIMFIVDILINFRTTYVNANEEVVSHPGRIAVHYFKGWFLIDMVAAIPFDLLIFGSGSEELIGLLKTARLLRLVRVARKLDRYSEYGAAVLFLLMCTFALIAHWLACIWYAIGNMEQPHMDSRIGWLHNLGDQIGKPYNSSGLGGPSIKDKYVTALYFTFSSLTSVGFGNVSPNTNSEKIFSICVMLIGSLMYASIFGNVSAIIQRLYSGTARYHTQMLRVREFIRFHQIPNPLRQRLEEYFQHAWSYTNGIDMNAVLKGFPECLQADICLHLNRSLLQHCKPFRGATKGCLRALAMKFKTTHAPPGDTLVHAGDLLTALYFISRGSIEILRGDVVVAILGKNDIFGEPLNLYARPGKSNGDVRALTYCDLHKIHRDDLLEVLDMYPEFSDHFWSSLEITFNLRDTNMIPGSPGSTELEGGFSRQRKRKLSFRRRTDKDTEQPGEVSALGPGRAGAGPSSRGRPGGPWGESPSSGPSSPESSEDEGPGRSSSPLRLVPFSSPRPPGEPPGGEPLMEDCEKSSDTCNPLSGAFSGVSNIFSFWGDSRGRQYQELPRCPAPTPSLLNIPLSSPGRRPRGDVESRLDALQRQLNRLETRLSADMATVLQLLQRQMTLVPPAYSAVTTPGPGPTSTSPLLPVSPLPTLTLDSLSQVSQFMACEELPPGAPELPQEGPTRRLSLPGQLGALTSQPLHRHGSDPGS
row,Structure (SMILES),"hERG current change (%, negative = inhibition) at 10uM [%]"
1,O=C1CC2(CCN(C(=O)c3ccc([N+](=O)[O-])cc3)CC2)Oc2ccccc21,-87.9
2,Cc1ccc(Sc2ccc(NC(=O)CCl)cc2)c(C)c1,12.5
3,COc1ccc(-c2nc3ccccc3n2OCC(=O)O)cc1,18.5
4,CC(=O)c1ccc(NC(=O)N2CCc3ccccc3C2)cc1,-0.383
5,CC1CC(C)CN(CCCNC(=O)Cn2cccc2C(=O)c2ccccc2)C1 (stereo not drawn),-63.1
6,Cc1ccnc(NCn2nnc3ccccc32)c1,7.69
7,CCOC(=O)Cn1nnnc1CN(Cc1ccccc1)Cc1cc2cc(CC)ccc2[nH]c1=O,-11.2
8,Cc1ccc(CS(=O)Cc2ccc(C(=O)NCc3ccccc3)o2)cc1 (stereo not drawn),11
9,O=[N+]([O-])c1cccc(Nc2c3ccccc3nc3ccccc23)c1,-11.5
10,COc1ccc(NC(=O)CSc2nnc(-c3ccco3)c(-c3ccco3)n2)cc1OC,-29.4
11,COc1ccc(CNC[C@@H](CCCCN(C)Cc2ccc(OC)cc2)N2C[C@H](c3ccccc3)N(CCc3ccc(Cl)c(Cl)c3)C(=O)C2=O)cc1,-80.3
12,Cn1ccnc1C1CCCCN1Cc1nc(-c2ccc3c(c2)OCO3)no1 (stereo not drawn),-7.65
13,Cc1cccc(OCC(O)CN2CCc3ccccc3C2)c1.Cl (stereo not drawn),-38
14,CC(C)(C)N/C=C(\C#N)S(=O)(=O)c1ccc(Br)cc1,-10.5
15,CN1CCN(C(=O)c2ccc3c(c2)N(Cc2ccccc2F)C(=O)c2ccccc2S3=O)CC1 (stereo not drawn),5.05
16,Cc1ccc(Nc2nc(N)nc(CN3CCc4ccccc4C3)n2)cc1,-72.2
17,COc1cccc(CNC(=O)C2CCC(=O)N(CCc3cccc(F)c3)C2)c1 (stereo not drawn),-13
18,CCOc1ccccc1CN1C(=O)NC2(CCCCCC2)C1=O,9.32
19,Nc1nc(CSC(=S)N2CCN(c3ccccc3)CC2)nc(Nc2ccccc2)n1,0.151
20,COc1ccccc1N1CCN(S(=O)(=O)c2ccc(-n3cnnn3)cc2)CC1,-72
21,Cc1ccc(S(=O)(=O)N2CCN(CC(=O)N/N=C\c3ccc(O)c(O)c3)CC2)cc1,-8.76
22,COc1ccc(-c2cc(C(F)(F)F)nc(-n3cc(Cl)cn3)n2)cc1,-18.5
23,O=C(Nc1cccc(F)c1)/C(=C\c1cccnc1)NC(=O)c1ccco1,-22.4
24,CCCn1c2ccccc2c2cc(C(=O)O)ccc21,6.24

row,Structure (SMILES),"hERG current change (%, negative = inhibition) at 10uM [%]"
1,CCOc1ccc(NC(=O)CSc2ccc3nnc(-c4ccccn4)n3n2)cc1,-54.3
2,CC(=O)N/C(=C\c1cccc([N+](=O)[O-])c1)C(=O)NC(C)C,2.75
3,CCOc1ccc(C(=O)NC(=S)Nc2ncccc2C)cc1[N+](=O)[O-],-67.6
4,CCCn1c(C(Cc2ccccc2)NC(=O)COC)nc2ccccc21 (stereo not drawn),2.2
5,CCOc1ccc(C(=S)N2CCN(C)CC2)cc1,-82.2
6,CC(C)N1C(=O)C2ON(c3ccccc3)C(c3cccs3)C2C1=O (stereo not drawn),-16.6
7,CCOc1ccc(C(=O)Nc2cccc(C)n2)cc1,0.201
8,COc1ccc2oc(C(=O)OCC(=O)N3CC(C)OC(C)C3)c(C)c2c1 (stereo not drawn),-0.998
9,C[C@H](NC(=O)N1CCn2c1nc1ccccc12)C(=O)NCc1ccccc1,-13.6
10,COc1ccc(C(CCNCc2ccc(F)cc2)c2ccc(F)cc2)cc1 (stereo not drawn),-64.6
11,FC(F)(F)c1cccc(CNC2CCN(Cc3ccccc3)CC2)c1,-28.3
12,O=C(O)C#Cc1cccc2ccccc12,29.8
13,O=C(CSc1nc2ccccc2s1)NCCOc1ccc(Cl)cc1,-3.32
14,CN(Cc1ccccc1)C(=O)CN(Cc1ccccc1)S(C)(=O)=O,-4.6
15,CN(C)CCC1Sc2ccccc2Oc2ccccc21.O=C(O)C(=O)O (stereo not drawn),-24.8
16,O=C(CSc1ccccn1)NCc1ccc2c(c1)OCO2,3.5
17,COc1ccc(NS(=O)(=O)c2ccc(NS(=O)(=O)c3cccs3)cc2)cc1,11.8
18,Cc1nn(CC(N)=O)c(=O)c2ccccc12,10.6
19,CCN1CCN(Cc2ccc(OC)c(OCc3ccccc3)c2)CC1,-41.9
20,Cc1c(C(=O)Oc2cccc3cccnc23)oc2ccccc12,-4.01
21,CC(=O)NCC(=O)N1CCCC(C(=O)c2ccc(Oc3ccccc3)cc2)C1 (stereo not drawn),-23.2
22,Fc1ccccc1N1CCN(CCCc2ccccc2)CC1,-64.7
23,Cc1cc(CNC(=O)COc2ccc(C#N)cc2)c2ccccc2n1,-47.2
24,COc1ccc(C(=O)N2CCCC(CCC(=O)NCc3ccc(F)c(F)c3)C2)cc1F (stereo not drawn),-22.8

row,Structure (SMILES),"hERG current change (%, negative = inhibition) at 10uM [%]"
1,C=CCOCCN(C)C1=NS(=O)(=O)c2cc([N+](=O)[O-])ccc21,-19.8
2,CCOC(=O)C1(Cc2cccc(OC)c2)CCN(Cc2cc(OC)ccc2OC)CC1,-67.2
3,CCCN1C2CCCC1CC(NC(=O)Nc1cccc(C(C)=O)c1)C2 (stereo not drawn),-5.62
4,COC(=O)c1cc(NC(=O)CCc2c(C)nc3ncnn3c2C)cc(C(=O)OC)c1,-36.1
5,CC1CC(C#N)N(N(C)C)C1=C(C#N)C#N (stereo not drawn),11.3
6,O=C(c1ccc(F)cc1)N1CCN(c2ccc([N+](=O)[O-])c(N3CCOCC3)c2)CC1,-58.3
7,COc1ccc(-n2c(C)cc(C(=O)CN3CCCCC3)c2C)cc1,1.6
8,O=C(CSc1nnc(-c2ccncc2)n1Cc1ccco1)Nc1ccccc1Cl,-36.3
9,O=C(COc1ccccc1)Nc1ccc2oc(=O)ccc2c1,4.76
10,O=C(c1ccc(F)cc1)N1CCCC(c2ccccc2)C1 (stereo not drawn),15.8
11,O=C(NCC1CCCO1)c1ccc(COc2ccc(Br)cc2)cc1 (stereo not drawn),-13.7
12,CC(=O)Nc1nc(COc2ccccc2)cs1,-4.04
13,O=C(O)C(=O)O.O=[N+]([O-])c1cc2c(cc1CNCCc1ccc3c(c1)OCO3)OCO2,-61.5
14,Cc1ccc2c(c1)CCCN2N=O,0.938
15,Cc1ccc(-n2c(CSc3nc(C)cc(C)n3)nnc2SCC(=O)NCc2ccco2)cc1,-38.7
16,COCCn1c(=NC(=O)c2nc3ccccc3s2)sc2cc(S(C)(=O)=O)ccc21,-21
17,O=C(CN1CCN(c2cccc(C(F)(F)F)c2)CC1)N(C1CC1)C1CCS(=O)(=O)C1 (stereo not drawn),-29.2
18,Cc1cc(-c2ccc(C)c(S(=O)(=O)N3CCN(c4ccc([N+](=O)[O-])cc4)CC3)c2)on1,-67.8
19,CCSc1nc2c(c(=O)n(C)c(=O)n2C)n1Cc1ccc(Cl)cc1,-17.5
20,CCOC(=O)c1c(NC(=O)Cc2ccccc2)sc2c1CCN(CC)C2.Cl,-65.3
21,CCN(CC)CCN(CC)Cc1ccccc1Br,-19.8
22,NC(=O)C1CCN(CC(O)CSc2ccccc2)CC1 (stereo not drawn),-0.00192
23,CCOC(=O)N1CCN(C(=O)COc2cc(=O)n(CC)c3ccccc23)CC1,-17
24,Cc1ccc(C(=O)NNC(=O)Cn2nnc3ccccc32)cc1,13.3

row,Structure (SMILES),"hERG current change (%, negative = inhibition) at 10uM [%]"
1,COc1ccc2cc(Br)ccc2c1CC(=O)N(C)C,10.7
2,COCC(C)n1c(C)cc(C(=O)CN2C(=O)NC3(CCCCC3C)C2=O)c1C (stereo not drawn),-8.29
3,CCOC(=O)c1c(C)[nH]c(C)c1S(=O)(=O)NCCc1sccc1C,-0.705
4,COc1ccc(CN2CCC(CO)(Cc3ccccc3C(F)(F)F)CC2)c(F)c1,-67.3
5,COc1ccc(CN2CCN(CC3CC3)CC2CCO)c(C)c1C (stereo not drawn),-0.714
6,CCOC(=O)CSc1nsc(SCC(=O)OCC)c1C#N,-55.7
7,CCOc1cc(N(CC)CC)ccc1/C=C(/C#N)c1nc2ccccc2[nH]1,0.119
8,CC(C(=O)NCC(=O)Nc1ccc(F)c(F)c1F)N1CCN(c2ccc(O)cc2)CC1 (stereo not drawn),-6.1
9,CC(C)c1nc2sc3c(c2c(=O)n1N)CC(C)(C)OC3,8.71
10,Cn1c(N)c(C(=O)COC(=O)c2nc(Cl)ccc2Cl)c(=O)n(C)c1=O,-11.2
11,CCOc1ccc(OCC(=O)Nc2ccc(S(N)(=O)=O)cc2)cc1,-7.32
12,Cc1cc(=O)nc2c3ccccc3n(CC(=O)Nc3ccccc3Br)n12,-7.45
13,CC1CCCN(C(=O)Cn2nnc(-c3ccccc3F)n2)C1 (stereo not drawn),13.8
14,CC(=O)NCCC(=O)N1CCCC(N(C)CCc2ccccc2)C1 (stereo not drawn),-26.7
15,O=C(NCCc1ccccc1)c1ccc(CS(=O)(=O)Cc2ccccc2F)o1,-19.7
16,O=C(c1cc(COc2c(F)cccc2F)on1)N1CCN(C2CCCCC2)CC1,-52
17,CCN(CC)CCCNC(=O)c1ccc(CS(=O)(=O)c2ccccc2OC)o1,16.3
18,CCn1c(COc2ccc(=O)n(-c3ccccc3)n2)nnc1SCc1cccc(OC)c1,-39.1
19,O=C(c1ccc(F)cc1)N1CCN(c2ccc([N+](=O)[O-])cc2-n2cccc2)CC1,-65
20,CCn1cnc2sc(C(=O)Oc3cccc(C)c3)c(C)c2c1=O,19.9
21,CCN(CC(=O)NCCc1ccc(F)cc1)Cc1nc2ccccc2c(=O)[nH]1,-50.7

# Source: PMC4336329 (PLoS ONE, 2015)
